Screen size: about 3,400 compounds; about 840 (25%) were called active. Roughly 11% stayed inconclusive and do not appear here.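 The calls were made as follows: active = fitted half-maximal concentration of signal decrease at or below twice the sample's top tested concentration; inconclusive = flat curve between -70 and -30 percent, or poor fit; inactive = flat within 30 percent, signal rise, or potency above limit.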 These entries were drawn from the full list. Measured potencies and affinities stand elsewhere.
Test: T. gondii growth inhibition with IFN-gamma, dose response, cell-based, ME49Luc, HeLa, luciferase, 72 h (AID 1259418)
Settings: T. gondii ME49Luc in IFN-y HeLa, hits give low values, -100% = high-dose IFN-γ control wells; at 19.5 µM unless noted

Row | Structure (SMILES) | max activity
1 | CCOC(=O)c1c(C)[nH]c(-c2ccccc2)c1-c1ccccc1 | 20.8% [at 10 µM] (inactive)
2 | CCc1ccc(NC(=O)Nc2ccc(-c3nc(-c4ccc(C)cc4)co3)cc2)cc1 | 11.2% [at 0.16 µM] (inactive)
3 | Cc1ccc(S(=O)(=O)N2CCC3(CC2)NCCN=C3NCc2cccc(F)c2)c(C)c1 | -19.4% [at 10 µM] (inactive)
4 | COc1ccc(CNC2=NCCNC23CCN(S(=O)(=O)c2cccs2)CC3)cc1 | -8.27% [at 0.35 µM] (inactive)
5 | Cc1ccc(S(=O)(=O)N2CCC3(CC2)NCCN=C3NCc2ccc(F)cc2)c(C)c1 | -23.4% (inactive)
6 | CCc1ccc(S(=O)(=O)N2CCC3(CC2)NCCN=C3NCc2cccc(OC)c2)cc1 | -9.5% [at 0.68 µM] (inactive)
7 | CN(C)C(=O)c1ccc(-c2ccc([C@H]3[C@@H](CO)N4C(=O)CN(C(=O)CC5CC5)C[C@@H]34)cc2)cc1 | 20.3% (inactive)
8 | Cc1cnc(N2C[C@@H](c3ccccc3)[C@@]3(CCNC3=O)C2)nc1 | 22.8% (inactive)
9 | Cc1ccc(-n2ncc3c(NCC4CCCO4)ncnc32)c(C)c1 (stereo unspecified) | 9.91% [at 0.16 µM] (inactive)
10 | COc1ccc(CNC(=O)CCC2N=C3c4ccccc4N=C(SCc4cc(=O)n5cc(Cl)ccc5n4)N3C2=O)cc1 (stereo unspecified) | -8.86% [at 1.35 µM] (inactive)
11 | CSc1ccc(-c2noc(-c3nnn(Cc4nc(-c5cccc(C)c5)oc4C)c3C)n2)cc1 | -16.4% [at 0.16 µM] (inactive)
12 | Cc1ccc(OCC(=O)Nc2cncc(-c3nc4ccccc4o3)c2)cc1 | 10.2% [at 1.35 µM] (inactive)
13 | Cc1nc(CCNC(=O)[C@H]2CCCN2S(=O)(=O)c2ccc3c(c2)CCCC3)cs1 | 26.6% [at 0.35 µM] (inactive)
14 | Cc1ccc2c(c1)cc(S(=O)(=O)c1ccccc1)c(=O)n2CC(=O)NCc1ccc2c(c1)OCO2 | -10.2% [at 0.68 µM] (inactive)
15 | Cc1cccc(CNC2=NCCNC23CCN(S(=O)(=O)c2ccc(C)c(C)c2)CC3)c1 | -21.5% (inactive)
16 | Cc1ccc(S(=O)(=O)N2CCC3(CC2)NCCN=C3NCc2ccccc2C)c(C)c1 | -17.1% (inactive)
17 | COCCCNC1=NCCNC12CCN(S(=O)(=O)c1ccc(C)cc1C)CC2 | 13.7% [at 10 µM] (inactive)
18 | Cc1ccccc1CNC1=NCCNC12CCN(S(=O)(=O)c1cccs1)CC2 | 21.2% [at 10 µM] (inactive)
19 | O=C(CC1N=C2c3ccccc3N=C(SCc3cc(=O)n4ccccc4n3)N2C1=O)NCc1ccc2c(c1)OCO2 (stereo unspecified) | 49.3% (inactive)
20 | Cc1nc(OCC(=O)Nc2ccc(C)c(C)c2)c2ccccc2n1 | 14.4% [at 0.16 µM] (inactive)
21 | O=C(Nc1ccc(Cl)cc1)N1C[C@H]2[C@@H](c3ccccc31)[C@@H](CO)N2CC1CCCCC1 | 10.8% [at 10 µM] (inactive)
22 | CSc1cccc(NC(=O)CN2CCC3(CC2)N=C(c2ccc(F)cc2)C(=O)N3)c1 | 9.26% (inactive)
23 | COc1ccccc1-c1nc(CN2CCc3c(sc4c3CCCC4)C2c2ccccc2)c(C)o1 (stereo unspecified) | 10.8% [at 0.038 µM] (inactive)
24 | COc1ccc(CN2CCO[C@H]3[C@H]2CC[C@H]3OCCCn2cccn2)cc1 | 14.7% [at 5 µM] (inactive)

Row | Structure (SMILES) | max activity
25 | COc1ccc(CN2C[C@@H]3CN(Cc4cnn(C)c4)C[C@H]3C2=O)cc1 | 20.7% (inactive)
26 | Cc1nc2c(cnn2-c2ccccc2)c(=O)n1-c1cccc2ccccc12 | 22.6% [at 10 µM] (inactive)
27 | COc1ccc2c(c1)NC1(CCN(C(=O)c3ccccc3Cl)CC1)c1cccn1-2 | -5.12% (inactive)
28 | CCOc1ccc(-c2nc(Cn3c(=O)c4c(C)cc(C)nc4n(-c4ccccc4)c3=O)c(C)o2)cc1 | 8.31% [at 0.16 µM] (inactive)
29 | COc1ccc(NC(=O)N2CCCCN3[C@@H](CO)[C@H](c4ccc(-c5ccccc5F)cc4)[C@@H]3C2)cc1 | 20.7% [at 5 µM] (inactive)
30 | O=C(Nc1ccccc1F)N1CCCCN2[C@H](C1)[C@H](c1ccc(/C=C/c3ccccc3)cc1)[C@@H]2CO | 35.7% [at 10 µM] (inactive)
31 | CCc1ccc(-n2nnc(C(=O)N3CCC(N4CCCCC4)CC3)c2-c2ccncc2)cc1 | 6.73% [at 5 µM] (inactive)
32 | Cc1[nH]c2ccccc2c1C(=O)C(=O)NC1CC(=O)N(c2ccc3c(c2)OCCO3)C1 (stereo unspecified) | 7.24% (inactive)
33 | Cc1ccc(-c2coc(-c3ccc(NC(=O)COc4ccccc4C)cc3)n2)c(C)c1 | -20.2% [at 1.35 µM] (inactive)
34 | COc1ccc(-c2nc(N(C)C3CCCCC3)c3ccccc3n2)cc1 | 11.7% (inactive)
35 | COc1ccccc1Nc1nc(-c2ccc(Cl)cc2)nc2ccccc12 | -18.5% [at 0.68 µM] (inactive)
36 | Cc1ccsc1C(=O)Nc1ccc(-c2nc(-c3ccccc3)co2)cc1 | 30.4% [at 0.68 µM] (inactive)
37 | COc1cccc(N(Cc2nc(-c3ccccc3)oc2C)S(=O)(=O)c2ccc(C)cc2)c1 | -7.21% [at 1.35 µM] (inactive)
38 | O=C(Cn1c(=O)c(S(=O)(=O)c2ccccc2)cc2ccccc21)NC1CCCC1 | 9.84% [at 0.35 µM] (inactive)
39 | CCOc1ccccc1-c1nc(CN2CCc3c(sc4c3CCCC4)C2c2ccccc2)c(C)o1 (stereo unspecified) | 19.5% (inactive)
40 | CC1=CCC=CC1C(=O)Nc1ccc2c(c1)CCC(=O)N2C (stereo unspecified) | 56.7% (inactive)
41 | Cc1ccc(-c2coc(-c3ccc(NC(=O)Nc4ccccc4)cc3)n2)cc1 | -15.8% (inactive)
42 | Cc1ccc(-c2coc(-c3ccc(NC(=O)COc4ccc(F)cc4)cc3)n2)c(C)c1 | 10.4% [at 0.35 µM] (inactive)
43 | COCCCNC1=NCCNC12CCN(S(=O)(=O)c1cc(C)cc(C)c1)CC2 | 11.6% [at 10 µM] (inactive)
44 | Cc1cc(C)cc(S(=O)(=O)N2CCC3(CC2)NCCN=C3NCc2cccc(F)c2)c1 | -38.9% (inactive)
45 | Cc1nc(-c2ccc(F)cc2)sc1-c1ccc(SCc2ccc(Cl)c(Cl)c2)nn1 | 7.38% [at 2.6 µM] (inactive)
46 | COc1cc(NC(=O)CN2CCC3(CC2)N=C(c2ccc(F)cc2)C(=O)N3)cc(OC)c1 | 16.7% [at 10 µM] (inactive)
47 | O=C(COc1ccc(Br)cc1)Nc1cncc(-c2nc3ccccc3o2)c1 | 8.52% [at 0.16 µM] (inactive)
48 | O=S(=O)(c1ccccc1)N1CCCCN2[C@H](C1)[C@H](c1ccc(C#CC3CCCC3)cc1)[C@@H]2CO | 27.4% [at 5 µM] (inactive)

Row | Structure (SMILES) | max activity
49 | COc1cccc(S(=O)(=O)N2CCCCN3[C@H](CO)[C@@H](c4ccc(C#CCC(C)C)cc4)[C@@H]3C2)c1 | 106% (inactive)
50 | COc1cccc(S(=O)(=O)N2CCCCN3[C@H](C2)[C@@H](c2ccc(C#CCC(C)C)cc2)[C@@H]3CO)c1 | 100% [at 0.08 µM] (inactive)
51 | COc1cc(C(=O)N2CCC3(CC2)Nc2cc(F)ccc2-n2cccc23)cc(OC)c1OC | 5.03% [at 0.68 µM] (inactive)
52 | COc1cccc(NC(=O)Nc2ccc(-c3nc(-c4ccc(C)cc4)co3)cc2)c1 | 21.2% [at 0.16 µM] (inactive)
53 | CCc1ccc(NC(=O)N2CCN(Cc3nc(-c4cccc(Cl)c4)oc3C)CC2)cc1 | -13.8% (inactive)
54 | Cc1cc(C)cc(NC(=O)N2CCN(Cc3nc(-c4cccc(Cl)c4)oc3C)CC2)c1 | 11% [at 1.35 µM] (inactive)
55 | COc1ccc(NC(=O)N2CCN(Cc3nc(-c4cccc(Cl)c4)oc3C)CC2)cc1OC | -22.8% (inactive)
56 | Cc1oc(-c2cccc(Cl)c2)nc1CN1CCN(C(=O)Nc2ccccc2C(F)(F)F)CC1 | -9.46% [at 2.6 µM] (inactive)
57 | Cc1oc(-c2cccc(Cl)c2)nc1CN1CCN(C(=O)Nc2ccccc2)CC1 | -19.4% (inactive)
58 | Cc1cccc(NC(=O)N2CCN(Cc3nc(-c4cccc(Cl)c4)oc3C)CC2)c1C | 13.9% [at 5 µM] (inactive)
59 | COc1ccc(-c2nc(Cn3c(=O)c4c(C)cc(C)nc4n(-c4ccccc4)c3=O)c(C)o2)c(OC)c1 | 5.72% [at 2.6 µM] (inactive)
60 | CCc1ccccc1Nc1ncnc2c1cnn2-c1ccccc1 | 13.8% [at 10 µM] (inactive)
61 | COc1ccc(Cl)cc1S(=O)(=O)Nc1ccc(-c2nc(-c3ccc(C)c(C)c3)co2)cc1 | 41.1% [at 10 µM] (inactive)
62 | CN1c2ccc(-c3ccc(C#N)cc3)cc2[C@H]2[C@H](CCN2S(=O)(=O)c2ccc(F)cc2)[C@H]1CO | 42.2% [at 10 µM] (inactive)
63 | CN1c2ccc(Br)cc2[C@H]2[C@H](CCN2S(=O)(=O)c2ccccc2F)[C@H]1CO | 25% [at 9 µM] (inactive)
64 | COc1ccc(C#Cc2ccc3c(c2)[C@H]2[C@H](CCN2S(=O)(=O)c2ccccc2C)[C@H](CO)N3C)cc1 | 22.1% [at 10 µM] (inactive)
65 | COc1ccc2c(c1)NC1(CCN(C(=O)c3ccccc3C)CC1)c1cccn1-2 | 9.16% [at 0.68 µM] (inactive)
66 | CCc1cccc(NC(=O)COc2nc(C)nc3ccccc23)c1 | 15.1% [at 0.16 µM] (inactive)
67 | CCc1ccc(S(=O)(=O)N2CCC3(CCC(C(=O)N4CCCC4)O3)CC2)cc1 (stereo unspecified) | 19.6% (inactive)
68 | CCOc1ccc(-c2nc3c(s2)CN(S(=O)(=O)c2ccc(CC)cc2)CC3)cc1 | 33% (inactive)
69 | Cc1ccc(-c2coc(-c3ccc(NC(=O)c4ccc(Br)o4)cc3)n2)c(C)c1 | 29% [at 0.68 µM] (inactive)
70 | COc1ccc(CCC(=O)N2CCC(C(=O)NCCc3csc(-c4ccccc4)n3)CC2)cc1 | 22% [at 10 µM] (inactive)
71 | COc1ccc(-c2cnc3n2CCNC32CCN(C(=O)N3CCOCC3)CC2)cc1 | 31.8% (inactive)
